# Data published in PMC12820563, “FoxP3 forms a head-to-head dimer in vivo and stabilizes its multimerization on adjacent microsatellites”.
# Over roughly 16,000 sequences, “rpm ratio (pull-down/input)” has its median near 0.94; the highest 2% begin near 1.7. Only a selection was taken, and the highest values are over-represented in it overall.
# Biological target: T1, MBP-FoxP1dN (Mus musculus, UniProt P58462 326-579)
# T1 sequence: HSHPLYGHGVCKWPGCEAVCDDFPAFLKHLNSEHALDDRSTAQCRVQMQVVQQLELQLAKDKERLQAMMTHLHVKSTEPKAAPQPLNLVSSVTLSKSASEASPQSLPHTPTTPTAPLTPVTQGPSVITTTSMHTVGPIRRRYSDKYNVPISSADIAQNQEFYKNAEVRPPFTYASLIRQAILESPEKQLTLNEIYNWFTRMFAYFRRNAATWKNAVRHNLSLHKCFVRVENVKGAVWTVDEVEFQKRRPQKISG
# Test: PD-seq (MBP pull-down with sequencing); 20 mM Tris-HCl pH 7.5, 100 mM NaCl, 1.5 mM MgCl2, 0.4 uM protein, 0.1 uM dsDNA library, 30 min, room temperature, amylose pull-down; high values mean tight binding
# Details: protein: recombinant; tags: His6-MBP; chain copies: 2; dsDNA, one strand shown
# Summary of the method: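 Amylose resin was used to capture complexes formed during 30 min at room temperature in Tris pH 7.5 buffer with NaCl and MgCl2 between 0.4 µM His6-MBP-tagged mouse FoxP3 or FoxP1 fragment lacking the N-terminus, expressed in E. coli, and 0.1 µM Klenow-filled double-stranded degenerate DNA library. After three washes, the DNA was released with proteinase K, barcoded by PCR and sequenced on Illumina. Binding is pooled-replicate reads-per-million enrichment, pull-down over input.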
row,Sequence,binding signal
1,GATGATTGTTCTCCCAGCTGATGAATTTACCTACTCGAGTAAACAAATTTTCCTAATCTTTCTGTTCAAGCGCCATCTAC,1.24 RPM ratio (pull-down/input)
2,GATGATTGTTCTCCCAGCTGATGAATTATAAAAATCGAGTAAACAAATTTTCCTAATCTTTCTGTTCAAGCGCCATCTAC,1.08 RPM ratio (pull-down/input)
3,GATGATTGTTCTCCCAGCTGATGAATTTGTTTGCTCGAGTAAACAAATTTTCCTAATCTTTCTGTTCAAGCGCCATCTAC,2.43 RPM ratio (pull-down/input)
4,GATGATTGTTCTCCCAGCTGATGAATTGTCTTATTCGAGTAAACAAATTTTCCTAATCTTTCTGTTCAAGCGCCATCTAC,1.18 RPM ratio (pull-down/input)
5,GATGATTGTTCTCCCAGCTGATGAATTTATTACTTCGAGTAAACAAATTTTCCTAATCTTTCTGTTCAAGCGCCATCTAC,1.29 RPM ratio (pull-down/input)
6,GATGATTGTTCTCCCAGCTGATGAATTCGGTTTCTCGAGTAAACAAATTTTCCTAATCTTTCTGTTCAAGCGCCATCTAC,0.847 RPM ratio (pull-down/input)
7,GATGATTGTTCTCCCAGCTGATGAATTTCAAAGTTCGAGTAAACAAATTTTCCTAATCTTTCTGTTCAAGCGCCATCTAC,0.792 RPM ratio (pull-down/input)
8,GATGATTGTTCTCCCAGCTGATGAATTGCCAATTTCGAGTAAACAAATTTTCCTAATCTTTCTGTTCAAGCGCCATCTAC,1.04 RPM ratio (pull-down/input)
9,GATGATTGTTCTCCCAGCTGATGAATTTATGTTATCGAGTAAACAAATTTTCCTAATCTTTCTGTTCAAGCGCCATCTAC,2.22 RPM ratio (pull-down/input)
10,GATGATTGTTCTCCCAGCTGATGAATTGTAATTATCGAGTAAACAAATTTTCCTAATCTTTCTGTTCAAGCGCCATCTAC,1.54 RPM ratio (pull-down/input)
11,GATGATTGTTCTCCCAGCTGATGAATTTTCATATTCGAGTAAACAAATTTTCCTAATCTTTCTGTTCAAGCGCCATCTAC,1.06 RPM ratio (pull-down/input)
12,GATGATTGTTCTCCCAGCTGATGAATTTGTTTGGTCGAGTAAACAAATTTTCCTAATCTTTCTGTTCAAGCGCCATCTAC,2.1 RPM ratio (pull-down/input)
13,GATGATTGTTCTCCCAGCTGATGAATTCATGTTGTCGAGTAAACAAATTTTCCTAATCTTTCTGTTCAAGCGCCATCTAC,2.26 RPM ratio (pull-down/input)
14,GATGATTGTTCTCCCAGCTGATGAATTGTTGTTATCGAGTAAACAAATTTTCCTAATCTTTCTGTTCAAGCGCCATCTAC,2.91 RPM ratio (pull-down/input)
15,GATGATTGTTCTCCCAGCTGATGAATTCGGTAAATCGAGTAAACAAATTTTCCTAATCTTTCTGTTCAAGCGCCATCTAC,1.22 RPM ratio (pull-down/input)
16,GATGATTGTTCTCCCAGCTGATGAATTAGTTTTATCGAGTAAACAAATTTTCCTAATCTTTCTGTTCAAGCGCCATCTAC,1.02 RPM ratio (pull-down/input)
17,GATGATTGTTCTCCCAGCTGATGAATTGTTATTATCGAGTAAACAAATTTTCCTAATCTTTCTGTTCAAGCGCCATCTAC,3.14 RPM ratio (pull-down/input)

row,Sequence,binding signal
1,GATGATTGTTCTCCCAGCTGATGAATTAATATTTTCGAGTAAACAAATTTTCCTAATCTTTCTGTTCAAGCGCCATCTAC,1.78 RPM ratio (pull-down/input)
2,GATGATTGTTCTCCCAGCTGATGAATTAAACAACTCGAGTAAACAAATTTTCCTAATCTTTCTGTTCAAGCGCCATCTAC,1.84 RPM ratio (pull-down/input)
3,GATGATTGTTCTCCCAGCTGATGAATTCTGTACCTCGAGTAAACAAATTTTCCTAATCTTTCTGTTCAAGCGCCATCTAC,0.846 RPM ratio (pull-down/input)
4,GATGATTGTTCTCCCAGCTGATGAATTTTGTTTTTCGAGTAAACAAATTTTCCTAATCTTTCTGTTCAAGCGCCATCTAC,2.75 RPM ratio (pull-down/input)
5,GATGATTGTTCTCCCAGCTGATGAATTTTACGGATCGAGTAAACAAATTTTCCTAATCTTTCTGTTCAAGCGCCATCTAC,0.879 RPM ratio (pull-down/input)
6,GATGATTGTTCTCCCAGCTGATGAATTGGATTCTTCGAGTAAACAAATTTTCCTAATCTTTCTGTTCAAGCGCCATCTAC,0.813 RPM ratio (pull-down/input)
7,GATGATTGTTCTCCCAGCTGATGAATTACTATAATCGAGTAAACAAATTTTCCTAATCTTTCTGTTCAAGCGCCATCTAC,1.27 RPM ratio (pull-down/input)
8,GATGATTGTTCTCCCAGCTGATGAATTATATTGATCGAGTAAACAAATTTTCCTAATCTTTCTGTTCAAGCGCCATCTAC,2.09 RPM ratio (pull-down/input)
9,GATGATTGTTCTCCCAGCTGATGAATTTTTTTTGTCGAGTAAACAAATTTTCCTAATCTTTCTGTTCAAGCGCCATCTAC,0.87 RPM ratio (pull-down/input)
10,GATGATTGTTCTCCCAGCTGATGAATTGAATGGTTCGAGTAAACAAATTTTCCTAATCTTTCTGTTCAAGCGCCATCTAC,0.852 RPM ratio (pull-down/input)
11,GATGATTGTTCTCCCAGCTGATGAATTTGCTTCTTCGAGTAAACAAATTTTCCTAATCTTTCTGTTCAAGCGCCATCTAC,1.02 RPM ratio (pull-down/input)
12,GATGATTGTTCTCCCAGCTGATGAATTTGTAATGTCGAGTAAACAAATTTTCCTAATCTTTCTGTTCAAGCGCCATCTAC,1.26 RPM ratio (pull-down/input)
13,GATGATTGTTCTCCCAGCTGATGAATTCCGAGAGTCGAGTAAACAAATTTTCCTAATCTTTCTGTTCAAGCGCCATCTAC,0.749 RPM ratio (pull-down/input)
14,GATGATTGTTCTCCCAGCTGATGAATTTCAGTGTTCGAGTAAACAAATTTTCCTAATCTTTCTGTTCAAGCGCCATCTAC,0.983 RPM ratio (pull-down/input)
15,GATGATTGTTCTCCCAGCTGATGAATTAAGCTTATCGAGTAAACAAATTTTCCTAATCTTTCTGTTCAAGCGCCATCTAC,1.03 RPM ratio (pull-down/input)
16,GATGATTGTTCTCCCAGCTGATGAATTAAAGGTCTCGAGTAAACAAATTTTCCTAATCTTTCTGTTCAAGCGCCATCTAC,0.774 RPM ratio (pull-down/input)
